# hcDAF-12 act = H. contortus DAF-12 nuclear receptor activators, primary screen, cell-based, luminescence, HEK293, lit1-tk-luc reporter | HEK293 hcDAF-12 lit1-tk-luc reporter; 0% DMSO, 100% Δ7-dafachronic acid | activation, % at 6.8 µM | actives 1.4% (n = 370,000) | AID 652067, 2013;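 active = activation above the mean of all tested compounds plus 3 SD, cut at about 5.5% in these data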;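 note: 100% = response to 3 µM Δ7-dafachronic acid high control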
# DAX1 inh-1 = DAX1 (NR0B1) inhibitors on StAR promoter, primary screen, cell-based, luminescence, SF-1 (NR5A1), full-length DAX-1. HEK293T StAR-luciferase reporter, SF-1/DAX-1 repression relief. inhibition, % at 6.8 µM. actives 1.1% (n = 370,000);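 active = inhibition above the mean over all tested compounds plus 3 SD, cut at about 3.6% in these data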;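 note: 0% = DAX-1 cells with DMSO and 100% = cells lacking DAX-1 with DMSO; higher inhibition means more luminescence from relief of DAX-1 repression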
# DAX1 inh-2 = DAX1 (NR0B1) inhibitors, primary screen, cell-based, HEK293, Gal4-DAX1, luciferase luminescence. Nuclear receptor subfamily 0 group B member 1 (Homo sapiens), P51843. HEK293 Gal4-DAX1 luciferase reporter. inhibition, % at 6.75 µM. actives 0.99% (n = 340,000). AID 504766, 2011;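 active = inhibition above the mean over all tested compounds plus 3 SD, cut at about 4.2% in these data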;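 note: 0% = DAX1-transfected cells with DMSO and 100% = empty-vector control cells with DMSO; inhibition shows as a rise in luminescence from relieved DAX1 repression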
# Target sequence (P51843 207-470 limits assumed): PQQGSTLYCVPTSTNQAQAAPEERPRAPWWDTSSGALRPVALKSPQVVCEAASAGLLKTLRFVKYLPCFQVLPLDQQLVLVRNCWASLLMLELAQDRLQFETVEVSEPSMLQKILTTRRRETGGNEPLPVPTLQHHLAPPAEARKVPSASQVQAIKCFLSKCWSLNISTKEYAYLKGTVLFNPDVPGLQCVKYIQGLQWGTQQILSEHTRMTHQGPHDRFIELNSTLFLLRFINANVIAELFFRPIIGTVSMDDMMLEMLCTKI
# ssDAF12 agonist = S. stercoralis DAF-12 nuclear receptor activators, primary screen, cell-based, luminescence, HEK293, GRIP1 co-expression, lit1-tk-luc. activation, % at 6.8 µM. HEK293 ssDAF-12/GRIP1 lit1-tk-luc reporter; % of 3 µM dafachronic acid response. actives 1% (n = 370,000);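 active = activation above the mean over all tested compounds plus 3 SD, cut at about 0.9% in these data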;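 note: 0% = DMSO-only wells and 100% = 3 µM delta7-dafachronic acid wells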
# hgDAF12 agonist = H. glycines DAF-12 receptor agonists, primary screen, cell-based, luminescence, HEK293, GAL4 fusion, UAS-luciferase; activation, % at 6.8 µM; Nuclear hormone receptor DAF-12 (Heterodera glycines), GAL4 fusion; HEK293 GAL4-hgDAF12 UAS-luciferase reporter, agonist luminescence; normalized to butyrate control; AID 687014, 2013; actives 1.8% (n = 370,000);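 active = activation above a cutoff set at the mean of all screened compounds plus 3 SD, cut at about 10% in these data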;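 note: 0% = DMSO wells and 100% = sodium butyrate wells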
# LXRb hcDAF ctr = LXR agonists, Gal4 luciferase reporter, confirmation, counter-screen for hcDAF-12 agonist project, cell-based, luminescence, HEK293, H. contortus campaign. shares compounds with hcDAF-12 act. HEK293 Gal4-LXR tk-luc reporter, 24 h; normalized: DMSO 0%, positive control 100%. activation, % at 6.8 µM. 3,400 tested, under 10 active;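 active = mean percent activation of the reporter above a cutoff set as the average over tested compounds plus their standard deviation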
# hcDAF12 ag = H. contortus DAF-12 receptor agonists, confirmation, cell-based, luminescence, HEK293, lit1-tk-luc, triplicate; actives 61% (n = 3,400); shares compounds with hcDAF-12 act; HEK293 hcDAF-12 lit1-tk-luc reporter; % of Δ7-dafachronic acid response; activation, % at 6.8 µM;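 active = mean activation across triplicate tests above the threshold derived from the earlier primary screen, cut at about 5.5% in these data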;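 note: 0% = DMSO only wells and 100% = 3 µM Δ7-dafachronic acid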
# * marks the source's active call; other numbers are inactive results; x = not tested or not shown. Rows were chosen to be rich in hits. Some 4.1% of all compounds tested hit in one or more screens of this group.
SMILES,hcDAF-12 act,DAX1 inh-1,DAX1 inh-2,ssDAF12 agonist,hgDAF12 agonist,LXRb hcDAF ctr,hcDAF12 ag
CC1CCCCN1CCCNC(=O)c1ccc(N2CCCC2=O)cc1 (stereo not drawn),8.6*,1,1,-1,2,0,0
COC(=O)c1c(NC(=S)Nc2ccc(F)cc2[N+](=O)[O-])sc2c1CCCCC2,9.5*,-1,1,0,2,0,2
Cc1ccc(C)c(NC(=O)CSc2nnc(-c3ccccc3)o2)c1,-1,0,0,-2,0,x,x
Cc1ccc(O)c(-c2cc(-c3ccccc3C)[nH]n2)c1,1,0,0,0,7,x,x
CC1(C)Nc2ccccc2C(=O)N1c1ccc(Br)cc1,6.8*,3,9.2*,3.0*,13*,1,5
CCN=C1S/C(=C/c2cc(C)n(-c3ccc(Cl)cc3F)c2C)C(=O)N1CC,-4,x,x,-2,-1,x,x
COC(=O)c1[nH]c2ccccc2c1NC(=O)Oc1ccccc1,8.4*,1,3,0,6,0,7.4*
COC(=O)[C@H](CC(C)C)N(CCc1cn(Cc2ccccc2)nn1)S(=O)(=O)c1ccc(F)cc1Br,-2,0,x,-2,-1,x,x
CC/C(=N\NC(=O)C1CCCC1)c1cccc(Br)c1,6.8*,2,2,1.8*,7,0,3
CC(C)C(=O)N=c1sc2cc(F)cc(F)c2n1C,1,0,0,-1,-2,x,x
O=c1[nH]nc(Cc2ccc(Cl)cc2)c2ccccc12,-2,0,-1,-1,0,x,x
Cc1onc(-c2ccccc2)c1C(=O)NN=Cc1cc(Cl)cc(Cl)c1O,-2,-2,x,0,-7,x,x
COc1ccc2[nH]c(C(=O)O)c(NC(=O)c3cc(OC)c(OC)c(OC)c3)c2c1,3,0,1,0,0,x,x
C#Cc1ccc2c(c1)COc1c3ccccc3nn1-2,11*,3,2,1.8*,12*,2,8.3*
COC(=O)C1=C(C)N(Cc2ccccc2C(F)(F)F)C(=NCc2ccc(C(F)(F)F)cc2)NC1c1ccc(C(F)(F)F)cc1 (stereo not drawn),1,1,x,-1,4,x,x
CCCc1ccc(-c2cc(C(=O)NN3CCOCC3)c3ccccc3n2)cc1,1,0,0,-1,3,x,x
CCOC(=O)c1ccc(S(=O)(=O)Nc2cc(C(=O)O)ccc2Cl)cc1,7.2*,0,1,-1,-2,0,2
CCN(CC)CCCNC(=O)CSc1nnc(-c2ccncc2)n1-c1ccc(OC)cc1,-2,1,x,0,0,x,x
Cc1ccc(-c2cc(-c3nnc4sc(Cc5cccs5)nn34)[nH]n2)cc1,-3,-1,x,-2,0,x,x
Nc1nn2cc(-c3ccc(Br)cc3)nc2c2ccccc12,11*,3,2,1.6*,10,1,14*
CC(=O)Nc1c(C(=O)Nc2ccc3c(c2)OCO3)oc2ccccc12,7.6*,2,3,1,9,1,6.8*
COc1ccc(CNCC#Cc2ccccc2)cc1,0,0,x,-1,2,x,x
Cc1nnc(SCC(=O)c2ccc(Cl)cc2)n(N)c1=O,9.6*,3,1,1,7,1,3
O=C(Oc1ccccc1/C=C\C(=O)c1cc2ccccc2o1)c1cccc(F)c1,11*,0,3,0,10,1,7.2*
CN1CCCN(S(=O)(=O)c2ccc3c(c2)CCC(=O)N3)CC1,-2,-1,x,0,-1,x,x
SMILES,hcDAF-12 act,DAX1 inh-1,DAX1 inh-2,ssDAF12 agonist,hgDAF12 agonist,LXRb hcDAF ctr,hcDAF12 ag
CC(=O)C1(C(=O)NC2CCCC2)CC(c2ccccc2C(F)(F)F)=NO1 (stereo not drawn),-2,-1,x,-1,0,x,x
Oc1c(Cl)cc(Cl)cc1C=Nc1cc(C(F)(F)F)ccc1N1CCc2ccccc2C1,21*,3,2,3.2*,20*,2,16*
CCCC1CCC2(CC1)CCC2OC(=O)Nc1ccc(C)cc1 (stereo not drawn),-1,x,x,-1,3,x,x
COc1ccc2ccccc2c1/C=N/Nc1cccc(C(=O)O)c1,1,0,1,0,3,x,x
CC(=NN1CCN(c2ccccn2)CC1)c1ccccc1O,-2,0,x,-1,4,x,x
COc1ccccc1C(=O)NC(=S)N1CCCc2ccccc21,2,-1,2,-1,-2,x,x
O=C(Nc1ccc2c(c1)OCO2)c1ccc(Br)o1,9.0*,3,1,0,13*,0,5
O=C(Nc1ccccc1SC(=O)c1ccccc1)c1ccccc1,7.8*,1,4.4*,1.8*,7,0,9.9*
S=C(NCCN1CCOCC1)Nc1ccc(Br)cc1,6.9*,0,-1,0,-1,0,1
N#Cc1ccc(Cl)cc1NC(=O)COC(=O)[C@H](CCC(N)=O)NC(=O)c1ccc(F)cc1,9.4*,1,0,0,0,0,1
O=C(Nc1ccccc1)c1cn(CCBr)cn1,6.8*,2,3,1.3*,9,1,5
Nc1ccccc1N1C(=O)c2cccc3cccc(c23)C1=O,6.7*,1,x,0,4,0,5
c1ccc(CSCc2ccccc2)cc1,2,1,2,-1,0,x,x
Cc1[nH]n(-c2ccccc2)c(=O)c1C(C[N+](=O)[O-])c1ccc(Cl)cc1 (stereo not drawn),6.9*,-1,0,-1,0,0,1
COC(=O)c1cc(-c2ccc(C(C)(C)C)cc2)c(=O)n2c1CCC2,7.1*,1,x,-1,-1,0,1

# From PubChem BioAssay
